SENP7 inh: SENP7 protease inhibition. 330,000 tested, 1.5% active. inhibition, % at 5 µM. Q9BQF6. recombinant SENP7, Z-RLRGG-aminoluciferin luminescence, 40 min;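 active means inhibition above about 50% at the single test dose, limit read from the data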
SENP8 block-1: blocks human SENP8 cleavage of Nedd8 substrate. recombinant SENP8, Nedd8 substrate fluorescence. inhibition, % at 20 µM. 360,000 tested, 0.64% active. AID 602440; in the data active means inhibition mostly above about 40%, no sharp cut-off; inactive means mostly below about 27%
SENP8 block-2: SENP8 protease inhibition; Q96LD8; purified SENP8, Z-RLRGG-aminoluciferin cleavage, luminescence; inhibition, % at 10 µM; 330,000 tested, 1.2% active; in the data active means inhibition above about 50%
EBI2 block: blocks human EBI2 receptor beta-arrestin signaling; P32249; EBI2 beta-arrestin recruitment, luminescence, 7a,25-OHC stimulated; inhibition, % at 5 µM; 360,000 tested, 0.81% active; AID 651636; in the data active means inhibition above about 38%;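 further: enzyme fragment complementation signal reports receptor beta-arrestin coupling in cells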
SENP6 block: SENP6 protease inhibition | inhibition, % at 10 µM | Recombinant SENP6 catalytic domain, aminoluciferin luminescence | 330,000 tested, 1.8% active | AID 2599;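 active means inhibition above about 50% at the single tested dose, limit read from the data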
AHR act: human AHR activation; P35869; AHR-responsive luciferase reporter cells, luminescence; activation, % at 5 µM; 320,000 tested, 2.5% active; AID 2796; in the data active means activation above about 47%
AHR act cf: confirmation of human aryl hydrocarbon receptor activators; activation, % at 9 µM; shares compounds with AHR act; human cells, AHR-responsive luciferase reporter, luminescence; 2,300 tested, 87% active; in the data active means activation above about 49%;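 further: HepG2 hepatoma cells carrying a DRE-driven firefly luciferase reporter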
PXR act counter: counter-screen for AHR activators: human PXR activators; shares compounds with AHR act; AID 434939; activation, % at 11.6 µM; cell-based PXR reporter, luciferase luminescence; 2,300 tested, 88% active; in the data active means activation above about 11%;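 further: human hepatoma DPX-2 cells expressing full-length human PXR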
Each line names hits and unclear results; the compound was inactive in the other large screens (follow-up assays come after a bar, where shown). Rows were chosen to be rich in hits. Some 5% of all compounds tested hit in one or more screens of this group.

Cc1cc(OCc2nc3ccccc3s2)ccc1N	SENP8 block-2 53.7, SENP6 block 70.2, AHR act 86.2 | AHR act cf 92.3 | PXR act counter 33.7
CSCCC(NC(=O)COc1ccccc1)C(=O)N1CCN(c2ccccc2O)CC1 (stereo unspecified)	none
O=C(COC(=O)c1ccc(Cl)nc1)NCCC1=CCCCC1	none
Nc1c2nc(-c3ccccc3Cl)[nH]c(=O)c2nc(=O)n1-c1ccccc1	AHR act 86.8 | AHR act cf 94.7 | PXR act counter 19.3
CN(CCOC(=O)c1ccc2c(c1)OCO2)C(C)(C)C	none
CCCCN(CC)CCCNC(=O)c1cc2c(-c3ccc(OC)c(OC)c3)nn(C)c2s1	none
CCN(CC(=O)Nc1ccc(Cl)c(C(F)(F)F)c1)CC(=O)NC1CCS(=O)(=O)C1 (stereo unspecified)	none
CCC(C)(C)n1nnnc1CN(Cc1ccco1)Cc1cc2cc3c(cc2[nH]c1=O)OCO3	AHR act 107.3 | AHR act cf 85.8 | PXR act counter 146.8
Cc1ccc2c(c1)/C(=C/c1ccco1)C(=O)N2	AHR act 116 | AHR act cf 99 | PXR act counter 23
C/C(=N/NC(=O)Nc1ccccc1)c1ccc(C)cc1	AHR act 104.9 | AHR act cf 75.5 | PXR act counter 19.5
CCC(=O)Nc1c(C(=O)Nc2ccc3c(c2)OCCO3)oc2ccccc12	AHR act 87 | AHR act cf inactive | PXR act counter 30
COc1cccc(N(CC(=O)Nc2ccc3c(c2)OCO3)S(=O)(=O)c2ccccc2)c1	AHR act 76
CN(C)C(=O)c1ccc(NC(=O)CSc2nnc(-c3cccs3)n2N)cc1	none
O=C(N/N=C\c1ccccc1)c1sccc1-n1cccc1	AHR act 81.9 | AHR act cf 126.8 | PXR act counter 25.2
Cn1c(=O)c2c(-c3ccccc3)n(-c3ccc(N)cc3)cc2n(C)c1=O	SENP8 block-1 60 (no result: SENP7 inh, SENP8 block-2, SENP6 block, AHR act)
COCCn1c(C)cc(/C=C2/NC(=O)N(c3cccc(Cl)c3)C2=O)c1C	AHR act 122.0 | AHR act cf inactive | PXR act counter 74.2
COc1ccccc1C1=NOC(C)(c2nnc(-c3cccc(Cl)c3)o2)C1 (stereo unspecified)	none
CC(=O)n1cc(/C=N/NC(=O)c2sc(C)nc2C)c2ccccc21	AHR act 94.1 | AHR act cf 64.3
CCN(CC)c1ccc(NC(=O)c2[nH]c(C)c(C(C)=O)c2C)c(C)c1	none
CCNC(=S)N=Nc1c(O)[nH]c2ccc(C(C)C)cc12	AHR act 123 | AHR act cf 72 | PXR act counter 80
c1ccc(OCc2nnc3sc(-c4cccs4)nn23)cc1	AHR act 138.6 | AHR act cf 80.7 | PXR act counter 17.5
CC[C@H](C)C(N)c1cn(C(CCCN=C(N)N)C(=O)N2CCNCC2)nn1 (stereo partly specified)	none
O=C(O)c1ccc(/C=C2\SC(=S)N(NC(=O)c3ccccc3[N+](=O)[O-])C2=O)cc1	none (no result: AHR act)
O=C(CSc1ncn[nH]1)Nc1ccc(Cl)c(S(=O)(=O)N2CCOCC2)c1	none
CCN(C(=O)CSc1nnc(-c2cccc(F)c2)n1N)c1c(N)n(Cc2ccccc2)c(=O)[nH]c1=O	none (no result: SENP7 inh, SENP8 block-2, SENP6 block, AHR act)
CNC(=O)c1ccsc1NC(=O)c1sc2ccccc2c1Cl	AHR act 120 | AHR act cf 116 | PXR act counter 19
COc1ccccc1C(=O)Nc1ccc(N2CCCCC2)cc1	AHR act 87.6 | AHR act cf 99.2
COc1ccc2[nH]cc(CCNS(=O)(=O)Cc3ccccc3)c2c1	none
C[C@H](CO)N1C[C@H](C)[C@H](CN(C)C(=O)Nc2ccc(F)cc2)OCc2ccccc2-c2c(n(C)c3ccccc23)C1=O	none (no result: SENP7 inh, SENP8 block-2, SENP6 block, AHR act)
CCn1c(/C=C/c2ccccc2Cl)nc2ccccc2c1=O	none
CCOc1ccc(/C=N/OC(C)C(=O)NCc2ccc3c(c2)OCO3)cc1 (stereo unspecified)	none
Fc1ccc(NC(=S)N2CCN(c3ccccn3)CC2)cc1Cl	none
COc1ccc([C@H]2CC(=O)C=C(c3cccc(OC)c3)C2)cc1	none
Oc1ccc(/C=N/NC(=S)Nc2cccnc2)cc1	AHR act 54

High-throughput results deposited in PubChem BioAssay by several laboratories.
